GPR151 ag = activators of human GPR151, primary screen, cell-based, PathHunter beta-arrestin, luminescence. G-protein coupled receptor 151 (Homo sapiens), Q8TDV0. activation, % at 11.2 µM. AID 1508602, 2020. 650,000 tested, 1% active. PathHunter beta-arrestin GPR151 cells; in the data active = activation above about 4.9%
TEAD-YAP inh = TEAD-YAP interaction inhibition, primary screen, TEAD-YAP interaction inhibitor project, luminescence, HEK-TIYL cells. TEAD-Gal4/YAP UAS-luciferase luminescence. inhibition, % at 9.12 µM. 640,000 tested, 1.4% active; in the data active = inhibition above about 32%
FBW7 act = FBW7 E3 ligase activators, primary screen, biochemical, AlphaScreen, human | F-box/WD repeat-containing protein 7 (Homo sapiens), Q969H0 | AlphaScreen FBW7–phospho-cyclin E peptide binding, activator screen | normalized activity (activation), % at 26.1 µM | 650,000 tested, 0.13% active | AID 1259310, 2017; in the data active = normalized activity above about 1.9%;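 also: purified mutant Fbw7 with reduced substrate affinity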
Target sequence (Q969H0 whole entry, looked up): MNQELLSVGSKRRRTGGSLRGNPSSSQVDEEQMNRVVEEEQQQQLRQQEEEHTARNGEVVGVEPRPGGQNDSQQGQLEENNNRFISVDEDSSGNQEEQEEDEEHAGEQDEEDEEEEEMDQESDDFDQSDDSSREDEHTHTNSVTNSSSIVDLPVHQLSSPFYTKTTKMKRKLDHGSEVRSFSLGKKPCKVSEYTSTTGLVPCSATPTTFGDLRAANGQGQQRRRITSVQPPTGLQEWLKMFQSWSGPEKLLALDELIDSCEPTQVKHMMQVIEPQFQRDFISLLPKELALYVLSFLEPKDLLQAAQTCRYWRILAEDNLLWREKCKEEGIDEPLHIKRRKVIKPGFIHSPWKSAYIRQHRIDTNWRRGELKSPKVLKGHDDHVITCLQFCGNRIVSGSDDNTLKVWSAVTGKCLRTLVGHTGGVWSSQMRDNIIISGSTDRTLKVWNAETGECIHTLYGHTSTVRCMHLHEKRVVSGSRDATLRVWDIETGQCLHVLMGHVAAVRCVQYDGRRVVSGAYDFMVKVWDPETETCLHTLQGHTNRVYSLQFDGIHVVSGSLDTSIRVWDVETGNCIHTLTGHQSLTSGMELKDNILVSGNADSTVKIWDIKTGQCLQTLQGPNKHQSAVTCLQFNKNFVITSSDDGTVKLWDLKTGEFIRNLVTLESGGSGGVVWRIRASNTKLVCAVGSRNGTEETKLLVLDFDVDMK
MITF primary = MITF inhibitors, primary screen, biochemical, AlphaScreen, human; AlphaScreen MITF homodimerization, bead proximity signal; AID 1259374, 2018; inhibition, % at 2.6 µM; Microphthalmia-associated transcription factor (Homo sapiens), O75030; 650,000 tested, 0.91% active; in the data active = inhibition above about 50%
A number is an active result; – = inactive; ! = a repeat was not active. In the library only some 3.5% were active in any assay of this set; here they are far more common.

SMILES	GPR151 ag	TEAD-YAP inh	FBW7 act	MITF primary
c1cc(-n2cnc3c(NC4CC4)nc(N4CCN(Cc5ccc6c(c5)OCO6)CC4)nc32)cs1	–	37	–	–
CCOC(=O)c1cccc(C(=O)Oc2ccc(OCC)cc2)n1	–	–	–	–
C#CCNC(=O)CN1C(=O)C(C)Oc2ccccc21 (stereo not given)	–	–	–	–
Cc1nnc(NC(=O)/C=C/c2ccc3c(c2)OCO3)s1	–	–	–	–
O=Cc1ccc(OCCN2CCCC2)cc1	–	–	–	–
CNC(=O)c1ccc(-c2cccc(COC)c2)nc1NCC1CC1	–	–	–	–
Cc1ccc(-c2cc(-c3ccccc3)no2)c(O)c1	–	52	–	–
CN(CC(=O)NCc1ccccn1)S(=O)(=O)c1ccc(F)cc1	–	–	–	–
CCOC(=O)Nc1ccc2c(CSc3cccc[n+]3[O-])cc(=O)oc2c1	–	–	–	–
CC(C)(C)c1ccc(NC(=O)Nc2ccccc2NC(=O)c2ccccn2)cc1	–	68.2	–	–
COc1cc(NC(=O)c2cccnc2)c2ncccc2c1	–	79	–	–
Cc1ccc(OCC(=O)NNC(=O)C(C)C)c(C)c1	–	–	–	–
CC(C)n1cnc2c(NCc3ccccc3)nc(-c3ccc(N4CCOCC4)nc3)nc21	–	–	–	–
Cc1ccc(-n2nc3ccc(NC(=O)COc4ccccc4)cc3n2)cc1Cl	–	–	5.2	–
O=c1c2c3c(sc2nc2c4ccccc4c4nnnn4n12)CCCC3	–	–	–	–
O=C(Nc1ccccc1)N[C@H]1C[C@H]2C(=O)N[C@H](Cc3ccccc3)C(=O)N2C1	–	–	–	–
COc1ccccc1C(=O)Nc1nc2ccccc2s1	–	95	–	–
CN1CCN(c2ccnc3c(-c4ccccc4F)cnn23)CC1	–	66.9	–	–
Fc1ccc(C2=CC(c3ccc(Cl)cc3)n3nnnc3N2)cc1 (stereo not given)	–	–	–	–
Fc1ccccc1Nc1nnc(SCC2CCCCO2)s1 (stereo not given)	–	73	–	–
O=C(Nc1ccc2[nH]ncc2c1)c1cc(O[C@H]2CCNC2)ccn1	–	43	–	–
OCCCNc1ccc2ncc(-c3ccccc3F)n2n1	–	56	–	–
CN(C(=O)c1cc(COc2cccc3cnccc23)on1)C1CCCCC1	–	43	–	–
O=C(CSc1nnc(-c2ccccc2O)n1-c1ccccc1)Nc1nccs1	–	53.9	–	–
COc1ccc(OCCOCCN2CCN(C)CC2)cc1	–	–	–	–
SMILES	GPR151 ag	TEAD-YAP inh	FBW7 act	MITF primary
CC(=O)c1ccc(NC(=O)c2ccccn2)cc1	–	87	–	–
CC1(C)CC2CC(C)(CN2c2ccc(C(=O)O)cc2[N+](=O)[O-])C1 (stereo not given)	–	35	–	–
Cc1ccc2nc(/C(C#N)=C/c3ccccc3OC(=O)c3ccccc3)[nH]c2c1	–	52	–	–
O=C(NCc1ccccc1)C1CC12CCN(C(=O)CCOc1ccccc1)CC2 (stereo not given)	–	–	–	–
Clc1cccc(-c2cnc3ccc(NCCc4cccnc4)nn23)c1	–	94	2.0	–
O=C(CCc1nc2cccnc2n1-c1ccccc1)NCCc1cccs1	–	–	–	–
CCC(=O)NC(c1ccc(Cl)cc1)c1ccc2cccnc2c1O (stereo not given)	–	95	–	–
Fc1cnc(N/N=C\c2ccc(-c3ccccc3)o2)nc1N1CCOCC1	–	–	–	–
Cc1ccc2c(Cl)c(C(N)=O)sc2c1	–	–	–	–
O=C(N/N=C/C=C/c1ccc([N+](=O)[O-])o1)c1cccc(O)c1	–	–	–	–
O=C(NNC(=O)c1c(O)c2ccccc2[nH]c1=O)c1cccc(Cl)c1	–	–	–	–
COc1ccc(CCNc2nc(-c3ccc(C(=O)NC4CC4)cc3)nc3c2ncn3-c2ccccc2)cc1	–	–	–	–
O=C(c1cc([N+](=O)[O-])c(F)c([N+](=O)[O-])c1)N1CCOCC1	–	–	–	–
COc1ccc(-c2nc(SCC(=O)O)c3c(=O)n(C)c(=O)n(C)c3n2)cc1	–	–	–	–
COC(=O)c1cnc(Nc2cc(Cl)ccc2OC)c2ccccc12	–	–	–	–
O=C(NCCc1ccccc1)c1ccc2cncc(-c3ccccc3)c2n1	–	47	–	–
c1ccc(Nc2nc(Nc3ccc4ncccc4c3)nc3c2ncn3-c2ccsc2)cc1	–	57	–	–
CCCCc1nc2ccccc2c(C(=O)O)c1C	–	–	–	–
CC(=O)Nc1ccc2nc(-c3cc(C)ccc3C)[nH]c2c1	–	46	–	–
CCN(C(=O)CCl)c1cccc2ccccc12	–	67	–	–
COc1cccc(-c2cnnc(N3C[C@@H]4CCC[C@H]3C4)n2)c1	–	–	–	–
O=C1NC(=O)N(Cc2ccco2)C(=O)/C1=C\c1ccc2c(c1)OCO2	–	–	–	72
CC(C)c1nccn1CC1CCN(C(=O)c2ccccc2Cl)CC1	–	33	–	–
CCN(CC)c1ccc(/C=N\Nc2ncc(F)c(N3CCOCC3)n2)c(O)c1	–	37	–	62
COc1ccc(NC(=O)C(C)N(c2ccc(Cl)cc2)S(C)(=O)=O)cc1 (stereo not given)	–	–	–	–
SMILES	GPR151 ag	TEAD-YAP inh	FBW7 act	MITF primary
O=C(COc1ccc2c(c1)CCC2)Nc1nccs1	–	74	–	–
COc1cccc(NC(=S)N/N=C/c2ccc(O)cc2)c1	–	60	–	–
O=C(NCc1ccc2c(c1)OCO2)c1cc(COc2ccc3ncccc3c2)on1	–	35	–	–
O=C(Nc1ccccc1C(F)(F)F)c1cc(S(=O)(=O)NCC2CCCO2)ccc1F (stereo not given)	–	–	–	–
Cc1cccn2cc(-c3ccc(NC(=O)C(C)(C)C)cc3)nc12	–	63.9	–	–
N#Cc1cc2c(N)c(C(=O)c3ccc4c(c3)OCO4)sc2nc1N	–	–	5.1	–
Cc1ccc(CNC(=O)C2CCN(Cc3ccc(F)cc3)CC2)cc1	–	–	–	–
CC(=O)Nc1ccc(CN2CCN(C(C)C)C(CCO)C2)cc1 (stereo not given)	–	–	–	–
CC1CCN(Cc2nnnn2CCCC(=O)N2CCCC2c2ccc(F)cc2)CC1 (stereo not given)	–	–	–	–
COc1cccc(C(=O)Nc2ccc(OC(C)C)cc2)c1	–	75	–	–

Bioassay records as filed in PubChem.
